Bioassay records (PubChem BioAssay)
CtBP-E1A blk: blocks the CtBP interaction with E1A; activity change, % (test concentration not listed); 340,000 tested, 0.49% active; AlphaScreen GST-E1A/His-CtBP binding, 1536-well; active compounds read low; in the data active means activity change below about -65%; inconclusive means mostly about -30% to -63%
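Homogeneous bead-based format: GST-tagged E1A captured on glutathione donor beads, His-tagged CtBP on nickel acceptor beads; compounds precede bead addition by 2 h at 37 °C.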
TDP1 inh: TDP1 (human) enzyme inhibition; Q9NUW8; recombinant TDP1, AlphaScreen DNA substrate cleavage; Potency, µM (titrated, usually from 130 µM), without a hit: at the highest dose activity change, negative = inhibition, most hits filed as inhibitors; 350,000 tested, 0.28% active; further: potency means the concentration at half of the fitted maximal effect; nearly all actives have a fitted effect of over 40% in size
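AlphaScreen read-out: signal falls as enzyme removes the 3' tyrosine-FITC from a 5'-biotinylated DNA oligo (15 nM, 5 min, RT). Enzyme was E. coli-made recombinant Tdp1 at 1 nM, exposed to compound for 15 min beforehand; beads 10 ug/ml, 10 min.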
DT40 TDP1 CPT: growth inhibition of DT40 Tdp1-/-;hTDP1 cells with camptothecin (screen for TDP1 inhibitors); chicken DT40 Tdp1-/-;hTDP1 cells + 20 nM CPT, ATP luminescence, 48 h; Potency, µM (series often up to 46.2 µM), inactives show at the top dose activity change, negative = growth inhibition, usual class: inhibitors; 420,000 tested, 12% active; AID 686979; further: potency means the concentration at half of the fitted maximal effect; nearly all actives have a fitted effect of over 55% in size
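Cell growth measured by CellTiter-Glo luminescence after a minimum 48 h, 37 C compound exposure with 20 nM CPT in Tdp1-knockout DT40 cells stably expressing hTDP1, seeded 400/well; qHTS titration format.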
Six1-Eya2 inh: inhibitors of human Six1/Eya2 interaction. AID 651725. Q15475+O00167. 360,000 tested, 0.56% active. activity change, % (no concentration beside the values). AlphaScreen GST-Six1/His-Eya2 binding, biochemical; active compounds read low; in the data active means activity change below about -65%; inconclusive means mostly about -30% to -63%
Target sequence (O00167 whole entry, looked up): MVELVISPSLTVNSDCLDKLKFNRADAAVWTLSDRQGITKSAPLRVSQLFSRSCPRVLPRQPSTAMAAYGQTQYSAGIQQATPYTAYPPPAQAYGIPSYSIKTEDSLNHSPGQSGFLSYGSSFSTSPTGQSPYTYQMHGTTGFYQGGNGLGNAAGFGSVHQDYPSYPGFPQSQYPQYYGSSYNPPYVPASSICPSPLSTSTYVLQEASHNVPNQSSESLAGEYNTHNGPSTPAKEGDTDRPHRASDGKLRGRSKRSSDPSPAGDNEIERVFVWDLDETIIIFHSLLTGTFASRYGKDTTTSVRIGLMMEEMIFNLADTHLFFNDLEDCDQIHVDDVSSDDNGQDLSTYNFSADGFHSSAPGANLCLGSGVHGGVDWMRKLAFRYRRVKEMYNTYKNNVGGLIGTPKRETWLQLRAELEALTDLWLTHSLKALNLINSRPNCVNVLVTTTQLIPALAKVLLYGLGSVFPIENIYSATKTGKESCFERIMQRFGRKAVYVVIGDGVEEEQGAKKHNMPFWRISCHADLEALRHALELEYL
Target sequence (Q15475 whole entry, looked up): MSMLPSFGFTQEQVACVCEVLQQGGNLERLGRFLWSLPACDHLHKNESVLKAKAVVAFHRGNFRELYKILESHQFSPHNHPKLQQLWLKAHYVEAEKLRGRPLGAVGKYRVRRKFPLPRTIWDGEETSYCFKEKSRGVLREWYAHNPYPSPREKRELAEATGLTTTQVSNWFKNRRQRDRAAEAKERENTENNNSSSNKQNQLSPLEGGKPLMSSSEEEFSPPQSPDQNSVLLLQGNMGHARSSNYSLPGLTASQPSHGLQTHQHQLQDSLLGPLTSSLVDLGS
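Six1/Eya2 binding was read as AlphaScreen signal after compounds were pinned into GST-Six1 plus His-tagged Eya2 (5X stock 250/500 nM) in pH 8.0 Tris/NaCl/TCEP buffer, beads added, then incubated 1 h, 37 C, dark.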
IL-1B inflam inh: inflammasome signaling inhibition, IL-1 beta readout | 360,000 tested, 4.7% active | THP-1 LPS/ATP IL-1B secretion, AlphaLISA, 16 h; active compounds read low | activity change, % at 57.5 µM | AID 743279; in the data active means activity change below about -50%; inconclusive means mostly about -30% to -49%
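THP-1 cells pretreated 1 hr with compounds (up to 57.5 uM final), then stimulated with LPS (250 ng/mL final) plus ATP (1.25 mM final); secreted IL-1B measured by AlphaLISA after 16 hr, decreased signal indicating inhibition.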
DT40 TDP1 no CPT: qHTS for Inhibitors of human tyrosyl-DNA phosphodiesterase 1 (TDP1): qHTS in cells in absence of CPT. DT40 Tdp1-/- hTDP1 cells, no CPT, ATP luminescence, 48 h. Potency, µM (titrated, usually from 46.2 µM), inactives show at the top dose activity change, negative = growth inhibition, hits mostly inhibitors. 420,000 tested, 15% active; further: potency means the concentration at half of the fitted maximal effect; nearly all actives have a fitted effect of over 55% in size
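Camptothecin absent (DMSO only). Human TDP1-complemented DT40 knockout cells, 400 cells/well, 37 °C for minimum 48 hr; ATP measured via CellTiter-Glo, 30 min dark incubation, luminescence.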
The depositor's hits bear a star; ? = inconclusive; . = no result shown; [ ] = another dose, or the depositor's remark. Sampled rows, rich in hits. Any-hit rate of the full collection: about 18%. Unless noted, the call rests on the fitted dose curve; in most records, active means well fitted curve in the direction sought with a large enough effect; inconclusive means small, poorly fitted or top-dose-only effect, or another doubt; inactive means no such curve, though single readings can be large; an effect the other way counts as inactive or inconclusive. On the % scale 0 is the no-effect control and ±100 the full control effect.

SMILES	CtBP-E1A blk	TDP1 inh	DT40 TDP1 CPT	Six1-Eya2 inh	IL-1B inflam inh	DT40 TDP1 no CPT
CNC(=S)/N=C/NOCc1c(Cl)cccc1Cl	4	0%	7%	7	6	-1%
S=C(c1cn(CCOc2ccccc2)c2ccccc12)N1CCCC1	-21	3%	18µM*	-21	-21	20µM*
COc1ccc(C)cc1NC(=O)C1CCCN(c2ncnc3onc(C)c23)C1 (stereo not given)	.	8%	?	.	.	16µM*
O=C(Nc1ccccc1)c1cc(S(=O)(=O)Nc2cccnc2)ccc1Cl	6	5%	-6%	1	17	-17%
Cc1cccc(N=C2NN=C(c3ccc4c(c3)OCCO4)CS2)c1	?	5%	-8%	-21	-3	-12%
Cc1ccc(C)c(OC(=O)CN2C(=O)c3ccccc3C2=O)c1	0	.	8%	-11	1	5%
CC(C)CCN1CCC(n2nccc2NC(=O)c2ccc3c(c2)OCO3)CC1	-2	1%	16%	0	-67*	-9%
COc1cc(NC(=O)c2ccccc2F)ccc1NC(=O)c1ccccc1Cl	0	3%	-3%	-1	-17	-12%
COCCC1CCCCN1C(=O)c1ccc(OC2CCN(C(C)=O)CC2)c(OC)c1 (stereo not given)	12	0%	-12%	0	0	21%
O=C(NCc1nnc2c3ccccc3c(-c3ccccc3)nn12)c1ccccc1Cl	4	5%	3%	5	47	-6%
Cc1c(C(=O)N2CCCCC2)c(S(=O)(=O)N2c3ccccc3CC2C)c(C)n1C (stereo not given)	1	6%	?	-1	19	-26%
CCOc1cc(N2CCOCC2)c(OCC)cc1NC(=O)COC(=O)c1ccc(Cl)cc1N	-10	2%	5.8µM*	-1	51	?
Cc1cc(C(=O)NC2CCCc3c2cnn3-c2cccc(C)c2C)n(C)n1 (stereo not given)	8	5%[56.1 µM]	0.15µM*	14	14	0.21µM*
O=C(Nc1ccc(CN2CCOCC2)cc1)c1cc(Br)ccc1Cl	8	.	-28%	-9	-51*	?
CCS(=O)(=O)N1CCN(c2ccc(C(=O)N3CCOCC3)cc2[N+](=O)[O-])CC1	4	.	1%	1	0	4%
Fc1ccccc1N1CCN(c2ncc3c(n2)CCN(Cc2cc(Br)cs2)C3)CC1	.	1%	?	.	.	-25%
O=C(Nc1cccc(S(=O)(=O)N2CCCC2)c1)c1cc(S(=O)(=O)N2CCOCC2)ccc1F	8	.	?	6	-1	-10%
Cc1ccc(OCC(=O)N2CCOCC2)cc1C	9	6%	9%	6	0	1%
CCN(Cc1nc(-c2ccccc2)no1)C(=O)COc1cccc(OC)c1	-21	-18%	10%	2	3	-23%
Cc1nc2ccccc2c2oc(C(=O)Nc3ccc(C(C)C)cc3)cc12	0	11%	?	-21	-2	21µM*
CCOC(=O)c1c(-c2ccco2)csc1N	0	11%	-15%	-8	-5	8%
O=C1[C@H](c2ccccc2)[C@@H](c2ccccc2)N1c1ccncc1	0	.	15µM*	-7	-24	?
Cc1nc(NCC(=O)c2c[nH]c3ccccc23)sc1C	.	.	6.3µM*	.	.	?
CC(NC(=O)c1cccc(S(=O)(=O)N(C)c2ccccc2)c1)c1cccnc1 (stereo not given)	-13	1%	18µM*	1	-6	18µM*
CSc1cccc(NC(=O)N2CCN(S(=O)(=O)c3ccc4c(ccn4C)c3)CC2)c1	.	8%	.	.	.	.
SMILES	CtBP-E1A blk	TDP1 inh	DT40 TDP1 CPT	Six1-Eya2 inh	IL-1B inflam inh	DT40 TDP1 no CPT
COc1ccc(OC)c(NC(=O)N2CCN(Cc3nc4ccc(C)cc4o3)CC2)c1	.	6%	?	.	.	-2%
CC(=O)OCCNc1cc(SCc2ccco2)c2nonc2c1[N+](=O)[O-]	-13	.	?	-8	-52*	18µM*
O=C(COC(=O)Cc1ccc(Cl)cc1)NCc1ccco1	-3	11µM*	-1%	-24	10	0%
C/C(=N\Nc1nc2ccccc2[nH]1)c1ccc([N+](=O)[O-])cc1	0	.	?	40	-16	?
O=C(NCCc1ccccc1)N1c2ccccc2Sc2ccccc21	7	-2%	?	5	-11	16µM*
CCOc1cc(/C=N/NC(N)=O)cc(Br)c1OCc1ccccc1	-14	2%	?	-2	8	?
CC1(C(=O)Nc2cccc(C#N)c2)CCN1C(=O)CCc1ccccc1 (stereo not given)	5	.	?	-4	3	?
Cc1[nH]n(-c2ccccc2)c(=O)c1N=Nc1ccccc1O	-81*	11%	0.52µM*	-87*	124	0.41µM*
Cc1ccc(C)c(NC(=O)c2ccc3c(O)c(S(=O)(=O)c4ccc(Cl)cc4)c(=O)[nH]c3c2)c1	.	0%	10%	.	.	9%
CCOC(=O)c1ccccc1NC(=O)c1nc2nccc(C)n2n1	5	4%	?	3	-12	18µM*
Cc1ccc(C)c(OCC(O)CN2CCC(CN3C(=O)c4cccc5cccc(c45)C3=O)CC2)c1 (stereo not given)	0	3%	5.2µM*	-3	-97*	5.8µM*
Cc1cc(=O)[nH]c(SCC(=O)N2CC3(C)CC2CC(C)(C)C3)n1 (stereo not given)	-4	0%	7%	6	9	-12%
COc1cc(OC)c(C(=O)OCC(=O)Nc2ccc(N3CCOCC3)cc2)cc1OC	2	3%	?	-13	19	-24%
COc1ccc(/C=C2\CN(Cc3ccccc3)C/C(=C\c3ccc(OC)cc3)C2=O)cc1	2	7%	10µM*	2	-29	16µM*
COc1ccc(N2CCN(c3ccc(N4C(=O)COCC4=O)cc3[N+](=O)[O-])CC2)cc1	-9	-3%	?	-6	-4	9.2µM*
CN(Cc1ccccc1)C(=O)CSc1nc(-c2ccc(F)cc2)cc(C(F)(F)F)n1	.	-5%	21µM*	.	.	15µM*
CCOC(=O)C1(C)CCCN(C(=O)c2ccc(-c3ccccc3)cc2)C1 (stereo not given)	18	.	?	11	5	16µM*
O=C(CC1C[C@H](C(=O)N2CCOCC2)[C@@]2(CCC3CCCC3)c3[nH]c4ccccc4c3CCN2C1=O)NCCc1ccccn1 (stereo not given in full)	-12	4%	21µM*	-9	0	?
O=C(C1COc2ccccc2O1)N1CCN(Cc2ccc3c(c2)OCO3)CC1 (stereo not given)	0	0%	?	0	?	?
